Results on 19 compounds are retold here after PubChem BioAssay.

Test [1] is described as follows: inhibitors of Cryptococcus chitosan production, flow cytometry, Cibacron Brilliant Red staining (AID 1347148; call rule not given here;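 also: compound exposure lasted three days at 37 degrees C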). As to conditions: Cryptococcus neoformans chitosan, stronger effect = lower value; at 10 µM unless noted. A general note: A flow cytometer gives signals particle by particle.
Test [2] can be described thus: HD-MB03 medulloblastoma cell growth inhibition, synergistic combos for chromothripsis tumors, BGB or cisplatin IC20 combos (AID 1671455; in the data active = inhibition above about 83%;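 also: 0% = vehicle DMSO and 100% = high DMSO as cytotoxic control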). As to conditions: HD-MB03 medulloblastoma cells, stronger effect = higher value.
Test [3] in a line: UWB1.289 ovarian carcinoma cell growth inhibition, synergistic combos for chromothripsis tumors, BGB or cisplatin combos (AID 1671456).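 Also: cells exposed to compound for four days; 0% = vehicle DMSO and 100% = killing by high DMSO.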 Conditions: UWB1.289 ovarian carcinoma cells, stronger effect = higher value.
Test [4] can be described thus: LFS_MB_2R medulloblastoma cell growth inhibition, synergistic combos for chromothripsis tumors, cisplatin combos (AID 1671457).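 Also: cells exposed to compound for four days before readout.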 As to conditions: LFS_MB_2R medulloblastoma cells, stronger effect = higher value.
A short description of test [5]: UWB1.289_BRCA1 ovarian cancer growth, cell-based, BGB or cisplatin combinations (AID 1671459). As to conditions: UWB1.289 BRCA1 ovarian carcinoma, drug combinations, stronger effect = higher value.
Test [6] in a line: human astrocyte viability loss, single and combined drugs, cytotoxicity control for chromothriptic childhood tumor combination screen, cell-based, BGB or cisplatin IC20 combos (AID 1671460).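 Also: cells exposed to compounds for 96 hours before viability readout; 0% = vehicle and 100% = killing control.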 As to conditions: Human astrocytes, drug combinations, stronger effect = higher value.
The target in test [7] is Mitogen-activated protein kinase 7 (Homo sapiens) (UniProt Q13164). Put plainly: ERK5 transactivation activators in reporter cells, primary screen, cell-based, HTS (AID 1508626;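 active = luciferase signal above three times the same-plate solvent-only control wells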;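 also: luciferase driven by Gal4-ERK5 fusion binding five Gal4 sites before minimal TATA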). As to conditions: HeLa Gal4-ERK5 transactivation, 18 h, at 5 µM, stronger effect = higher value.
Sequence of Mitogen-activated protein kinase 7 (Homo sapiens) (Q13164 whole entry, looked up, the tested form may be a part): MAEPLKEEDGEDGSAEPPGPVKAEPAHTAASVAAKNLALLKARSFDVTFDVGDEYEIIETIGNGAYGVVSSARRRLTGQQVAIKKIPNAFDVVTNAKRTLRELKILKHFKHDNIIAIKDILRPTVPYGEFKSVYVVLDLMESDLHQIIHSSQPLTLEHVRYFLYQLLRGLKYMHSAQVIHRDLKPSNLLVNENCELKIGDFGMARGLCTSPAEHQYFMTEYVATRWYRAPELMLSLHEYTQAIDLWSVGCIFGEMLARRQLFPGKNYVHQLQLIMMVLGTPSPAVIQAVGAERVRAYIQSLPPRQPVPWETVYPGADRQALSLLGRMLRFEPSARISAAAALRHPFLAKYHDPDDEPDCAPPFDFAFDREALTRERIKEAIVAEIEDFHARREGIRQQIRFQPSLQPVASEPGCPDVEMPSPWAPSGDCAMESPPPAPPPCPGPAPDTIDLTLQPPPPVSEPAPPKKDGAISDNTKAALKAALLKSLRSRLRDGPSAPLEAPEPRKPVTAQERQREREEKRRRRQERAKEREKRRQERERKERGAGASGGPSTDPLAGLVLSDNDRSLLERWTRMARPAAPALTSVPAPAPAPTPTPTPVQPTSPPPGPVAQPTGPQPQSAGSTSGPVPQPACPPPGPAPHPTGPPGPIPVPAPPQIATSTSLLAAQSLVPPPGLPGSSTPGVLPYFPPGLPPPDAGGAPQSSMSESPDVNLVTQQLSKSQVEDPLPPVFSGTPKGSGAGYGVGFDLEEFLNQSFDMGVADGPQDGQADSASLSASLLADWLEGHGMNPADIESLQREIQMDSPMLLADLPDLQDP
The target in test [8] is ATP-dependent translocase ABCB1 (Homo sapiens) (UniProt P08183). Put plainly: MDR1 (ABCB1) efflux transporter inhibition, cell-based (AID 377; in the data active = fluorescence slope change above about 50%). Conditions: MDR1-expressing cells, fluorescent substrate accumulation slope; stronger effect = higher value; concentration not given here.
Sequence of ATP-dependent translocase ABCB1 (Homo sapiens) (P08183 whole entry, looked up): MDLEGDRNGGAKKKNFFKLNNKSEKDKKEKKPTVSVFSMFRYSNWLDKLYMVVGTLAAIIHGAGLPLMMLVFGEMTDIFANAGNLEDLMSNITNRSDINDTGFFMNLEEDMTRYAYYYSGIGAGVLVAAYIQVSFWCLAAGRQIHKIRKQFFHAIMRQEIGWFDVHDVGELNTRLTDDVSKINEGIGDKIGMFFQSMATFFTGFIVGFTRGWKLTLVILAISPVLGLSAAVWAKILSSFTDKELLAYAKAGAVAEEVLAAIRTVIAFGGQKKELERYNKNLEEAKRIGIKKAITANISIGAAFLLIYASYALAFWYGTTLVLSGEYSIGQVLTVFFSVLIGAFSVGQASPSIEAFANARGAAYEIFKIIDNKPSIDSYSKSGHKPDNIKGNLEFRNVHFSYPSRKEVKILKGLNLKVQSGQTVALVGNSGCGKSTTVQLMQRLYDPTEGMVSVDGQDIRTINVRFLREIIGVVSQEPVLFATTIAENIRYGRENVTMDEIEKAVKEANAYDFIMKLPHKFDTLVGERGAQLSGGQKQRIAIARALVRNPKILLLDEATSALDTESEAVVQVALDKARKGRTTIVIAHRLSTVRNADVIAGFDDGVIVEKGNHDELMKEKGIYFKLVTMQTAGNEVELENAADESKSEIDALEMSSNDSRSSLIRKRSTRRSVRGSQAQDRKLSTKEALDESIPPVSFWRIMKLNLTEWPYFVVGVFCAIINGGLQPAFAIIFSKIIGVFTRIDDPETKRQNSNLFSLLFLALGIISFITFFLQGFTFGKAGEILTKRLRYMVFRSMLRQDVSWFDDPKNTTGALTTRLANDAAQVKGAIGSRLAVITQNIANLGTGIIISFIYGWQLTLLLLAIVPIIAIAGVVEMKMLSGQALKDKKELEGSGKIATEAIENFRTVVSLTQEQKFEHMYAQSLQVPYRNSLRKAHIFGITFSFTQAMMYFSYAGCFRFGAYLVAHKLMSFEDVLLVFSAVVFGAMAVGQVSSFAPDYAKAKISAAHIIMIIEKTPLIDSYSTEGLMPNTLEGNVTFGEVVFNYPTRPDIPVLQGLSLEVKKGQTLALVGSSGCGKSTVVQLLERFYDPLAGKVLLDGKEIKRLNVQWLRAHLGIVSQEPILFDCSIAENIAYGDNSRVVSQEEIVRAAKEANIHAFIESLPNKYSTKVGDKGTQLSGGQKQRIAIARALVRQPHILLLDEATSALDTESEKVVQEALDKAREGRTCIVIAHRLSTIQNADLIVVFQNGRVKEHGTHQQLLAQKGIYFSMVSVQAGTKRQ
Test [9] is described as follows: Cy5 fluorescence interference with SSB-bound oligo, artefact control for HCV NS3 helicase inhibitor project, biochemical, NIH Clinical Collection, E. coli SSB (AID 743268; call rule not given here).
For test [10], the system named is Hepatitis C virus NS3 helicase. Put plainly: HCV NS3 helicase inhibitors, primary screen, biochemical, fluorescence polarization, NIH Clinical Collection (AID 743270; call rule not given here). As to conditions: NS3 helicase binding to Cy5-dT15 DNA, stronger effect = higher value, concentration not given here. A general note: In fluorescence polarisation assays a small probe gives low polarisation when free and higher when bound to something large.

For test [11], the target named is Single-stranded DNA-binding protein (Escherichia coli (strain K12)) (UniProt P0AGE0). Put plainly: E. coli SSB displacement from DNA, counter-screen for HCV NS3 helicase inhibitor project, biochemical, fluorescence polarization, NIH Clinical Collection (AID 743271; in the data active = inhibition above about 28%). Conditions: stronger effect = higher value, concentration not given here. (A counterscreen serves to expose hits that act by an unwanted route or on another target.)

Test [12] can be described thus: fluorescence interference in NS3h assay format, artefact control for HCV NS3 helicase inhibitor project, biochemical, NIH Clinical Collection (AID 743272; call rule not given here;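 also: HCV NS3 helicase with a Cy5 labelled single stranded DNA probe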). Conditions: fluorescence interference counterscreen, stronger effect = lower value.
A short description of test [13]: kinase inhibitors against Plasmodium liver-stage infection, cell-based, known kinase inhibitor set, luminescence, hepatoma host viability (AID 624392; call rule not given here;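 also: infected cells incubated roughly two days before readout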). Conditions: Plasmodium liver stage in hepatoma cells, luciferase luminescence, concentration not given here; liver cell % of control: measured here: host liver cell viability; parasite % of control: stronger effect = lower value.

[14] abbreviates: measured here: combo with BGB at IC20, at 0.5 µM.
Where [15] appears, read: measured here: combo with cisplatin at IC20, at 0.5 µM.
Setting [16] is: measured here: inhibition with BGB combination, at 0.05 µM.
[17] abbreviates: measured here: inhibition with cisplatin combination, at 0.05 µM.
[18] abbreviates: measured here: combination with cisplatin, at 0.5 µM.
[19] abbreviates: measured here: combination with cisplatin, at 5 µM.
Where [20] appears, read: BGB combination, concentration series, at 5 µM.
The mark [21] stands for this setting: cisplatin combination, concentration series, at 5 µM.
Setting [22] is: measured here: combo with BGB IC20, at 0.5 µM.
Where [23] appears, read: measured here: combo with cisplatin IC20, at 0.5 µM.

Where “and” joins values, the source holds several entries; their conditions need not be identical. Identical values can stand only once. Inconclusive results are not listed. Calls of active or inactive are those of the source. Rule as the data show it, unless noted: active = inhibition above about 80%; inactive = the rest. Where a SMILES comes first, the peptide text is derived from it. [ ]: non-standard residue; d: D form. The star is where a group is joined. Sta = CC(C)C[C@H](N)[C@@H](O)CC(=O)O; Isovaleryl = CC(C)CC(=O)*

For orientation: inhibition means the drop in the measured response relative to a control, in per cent.

Regarding `CC1=C(/C=C/C(C)=C/C=C/C(C)=C/C(=O)Nc2ccc(O)cc2)C(C)(C)CCC1`, the fold fluorescence in test [1] was 6.05 (inactive).
`Nc1nc(Cl)nc2c1ncn2[C@@H]1O[C@H](CO)[C@@H](O)[C@@H]1F`: the inhibition in test [2] (at 0.5 µM) is 92.5% (active) and 92.1% (active); in test [2] (setting [14]), 86.9% and 84.3%; in test [2] (setting [15]), 96.9% and 97.4%; in [3] (at 0.5 µM), 42.4% (inactive) and 38.2% (inactive); in test [3] (setting [16]) it was -20.1% and -11.3%; in [3] (setting [17]), -17.8% and -24.8%. Also, the inhibition in test [4] (at 0.5 µM) was 9.11% (inactive) and 33.6% (inactive); in [4] (setting [18]), 55% and 57.2%; in test [4] (setting [19]) it was 80.6% and 87.7%; in test [5] (setting [20]) it was 76.8% and 56.9%; in [5] (at 0.5 µM) it was 50.9% (inactive) and 49.8% (inactive); in [5] (setting [21]), 99% and 94.5%. Further, the inhibition was 68.3% (inactive) and 72.7% (inactive) in test [6] (at 0.5 µM); 68.2% and 76% in test [6] (setting [22]); 58.4% and 59.2% in test [6] (setting [23]).
`Nc1ncn([C@H]2C[C@H](O)[C@@H](CO)O2)c(=O)n1`: the inhibition in test [2] (at 0.5 µM) is 30.9% (inactive); in [2] (setting [14]), 47.3%; in test [2] (setting [15]), 31.6%; in [3] (at 0.5 µM) it was 16.5% (inactive); in test [3] (setting [16]), 5.24%; in test [3] (setting [17]), -1.44%. The inhibition in test [4] (at 0.5 µM) was -4.56% (inactive); in test [4] (setting [18]), -4.46%; in test [4] (setting [19]) it was 0.176%; in test [5] (setting [20]), 32.1%; in [5] (at 0.5 µM) it was 25% (inactive); in [5] (setting [21]), 40.5%. Also, the inhibition was 26.9% (inactive) in test [6] (at 0.5 µM), 27.2% in test [6] (setting [22]) and 20.4% in test [6] (setting [23]).
Take `C[C@@H](CN1CC(=O)NC(=O)C1)N1CC(=O)NC(=O)C1`: the inhibition in [2] (at 0.5 µM) was -16.4% (inactive); in test [2] (setting [14]), -23.7%; in test [2] (setting [15]), -12.8%; in test [3] (at 0.5 µM), -10.9% (inactive); in test [3] (setting [16]), -2.15%; in [3] (setting [17]), -21.4%. The inhibition in test [4] (at 0.5 µM) was -10.5% (inactive); in [4] (setting [18]), -11.4%; in test [4] (setting [19]), -5.98%; in test [5] (setting [20]) it was -10.8%; in test [5] (at 0.5 µM), -7.98% (inactive); in test [5] (setting [21]), -4.24%. Moreover, the inhibition in test [6] (at 0.5 µM) was 0.89% (inactive); in [6] (setting [22]), -5.32%; in [6] (setting [23]), 12.3%.
For `CC[C@]1(O)C[C@H]2CN(CCc3c([nH]c4ccccc34)[C@@](C(=O)OC)(c3cc4c(cc3OC)N(C=O)[C@H]3[C@@](O)(C(=O)OC)[C@H](OC(C)=O)[C@]5(CC)C=CCN6CC[C@]43[C@@H]65)C2)C1`, in [7], the luciferase signal is 72 AU (inactive).
Turning to `FC(F)(F)c1ccccc1-n1ccnc1`, the fold fluorescence in test [1] was 8.97 [at 235.7 µM] (inactive).
As for `COc1ccc2c(c1OC)C(=O)O[C@@H]2[C@H]1c2c(cc3c(c2OC)OCO3)CCN1C`, the luciferase signal in test [7] was 44 AU (inactive).
Take `CN1CCC[C@@H]1Cc1c[nH]c2ccc(CCS(=O)(=O)c3ccccc3)cc12`: the luciferase signal in test [7] was 48 AU (inactive).
In the case of `CC#C[C@]1(O)CC[C@H]2[C@@H]3CCC4=CC(=O)CCC4=C3[C@@H](c3ccc(N(C)C)cc3)C[C@@]21C`, the fluorescence slope change in test [8] was 142% (active). The fluorescence ratio in [9] and in [12] was 0.97 (inactive) throughout. Moreover, the inhibition was 2.4% (inactive) in [10] and -1.18% (inactive) in test [11]. The luciferase signal in [7] is 36 AU (inactive).
On to `CN(C)C/C=C(/c1ccc(Br)cc1)c1cccnc1`, for which the fluorescence slope change in test [8] was 159% (active).
As to `CC(=O)[C@H]1CC[C@H]2[C@@H]3CC=C4C[C@@H](O)CC[C@]4(C)[C@H]3CC[C@]12C`, the luciferase signal in test [7] was 44 AU (inactive).
For `NS(=O)(=O)c1cc(Cl)c(Cl)c(S(N)(=O)=O)c1`, in [8], the fluorescence slope change is 82.9% (active).
As to `CCCCCOC(=O)Nc1nc(=O)n([C@@H]2O[C@H](C)[C@@H](O)[C@H]2O)cc1F`, the inhibition was -17.2% (inactive) and -2.76% (inactive) in [2] (at 0.5 µM); -8.55% and -7.81% in [2] (setting [14]); -34.6% and 2.4% in test [2] (setting [15]); -11.5% (inactive) and 9.77% (inactive) in test [3] (at 0.5 µM); -37.1% and -7.89% in [3] (setting [16]); -5.98% and 11.7% in test [3] (setting [17]). The inhibition is -21.1% (inactive) and -14.8% (inactive) in test [4] (at 0.5 µM); -19.7% and -16.3% in test [4] (setting [18]); -95.1% and -10.2% in test [4] (setting [19]); -26.2% and 5.45% in test [5] (setting [20]); -11.8% (inactive) and 4.86% (inactive) in test [5] (at 0.5 µM); -6.41% and 4.95% in [5] (setting [21]). In addition, the inhibition is -8.94% (inactive) and 6.03% (inactive) in test [6] (at 0.5 µM); -11% and -1.61% in [6] (setting [22]); -23.1% and 9.49% in test [6] (setting [23]).
On to `CCCCCCCCCCCCCCCC(=O)NCCO`, for which the fold fluorescence in test [1] is 4.46 (inactive).
Same read-out and setting: under `CC(C)CC(=O)N[C@H](C(=O)N[C@H](C(=O)N[C@@H](CC(C)C)[C@@H](O)CC(=O)N[C@@H](C)C(=O)N[C@@H](CC(C)C)[C@@H](O)CC(=O)O)C(C)C)C(C)C` (Isovaleryl-VV[Sta]A[Sta]-OH) stands 4.93 [at 72.9 µM] (inactive).
As to `Clc1ccc(C(Cn2ccnc2)OCc2c(Cl)cccc2Cl)c(Cl)c1` (stereo unspecified), in test [8], the fluorescence slope change is 107% (active).
Consider `C=CC(=O)Nc1cc2c(Nc3ccc(F)c(Cl)c3)ncnc2cc1OCCCN1CCOCC1`, for which, in [13], the liver cell % of control is 85.5% and 77.3% and 90.4%; the parasite % of control is 36.7% (inactive) and 39.4% (inactive) and 33.2% (inactive).
On to `NC(=O)c1ncn([C@@H]2O[C@H](CO)[C@@H](O)[C@H]2O)c1N`, for which the luciferase signal in [7] was 16 AU (inactive).
On to `N=C(N)c1ccc2cc(OC(=O)c3ccc(N=C(N)N)cc3)ccc2c1`, for which the fold fluorescence in test [1] was 12.2 [at 143.9 µM] (inactive).
